TDP1 inh = qHTS Assay for Inhibitors of Tyrosyl-DNA Phosphodiesterase (TDP1); recombinant TDP1, AlphaScreen DNA substrate cleavage; Tyrosyl-DNA phosphodiesterase 1 (Homo sapiens), Q9NUW8; Potency, µM (top dose mostly 130 µM), inactives show at the top dose activity change, negative = inhibition, actives largely listed as inhibitors; actives 0.28% (n = 350,000); note: nearly all actives have a fitted effect of over 40% in size
Target sequence (Q9NUW8 whole entry, looked up): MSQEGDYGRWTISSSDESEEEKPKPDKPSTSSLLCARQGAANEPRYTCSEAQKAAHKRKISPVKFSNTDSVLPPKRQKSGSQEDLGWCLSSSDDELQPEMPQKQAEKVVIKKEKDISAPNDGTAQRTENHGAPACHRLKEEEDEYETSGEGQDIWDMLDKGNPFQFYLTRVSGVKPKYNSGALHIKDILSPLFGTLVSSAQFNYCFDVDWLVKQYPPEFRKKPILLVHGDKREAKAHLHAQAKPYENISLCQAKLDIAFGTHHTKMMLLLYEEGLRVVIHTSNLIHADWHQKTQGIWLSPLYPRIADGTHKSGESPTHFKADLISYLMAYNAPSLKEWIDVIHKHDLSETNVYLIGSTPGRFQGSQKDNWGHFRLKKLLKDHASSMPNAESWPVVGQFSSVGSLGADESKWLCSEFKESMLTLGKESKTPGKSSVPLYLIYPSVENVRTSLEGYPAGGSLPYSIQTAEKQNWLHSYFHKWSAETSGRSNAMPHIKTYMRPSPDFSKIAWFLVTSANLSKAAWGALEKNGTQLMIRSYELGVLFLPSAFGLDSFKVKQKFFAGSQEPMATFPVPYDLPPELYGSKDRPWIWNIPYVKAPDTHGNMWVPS
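Recombinant human Tdp1 (E. coli-expressed, 1 nM final) preincubated with compounds 15 min at room temperature, then 5'-biotin/3'-phosphotyrosine-FITC DNA substrate (15 nM final) added for 5 min. AlphaScreen beads (10 ug/ml final) added 10 min; cleavage lowers signal.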
Gal4-VP16 FLuc = VP16 counterscreen qHTS for inhibitors of ROR gamma transcriptional activity | actives 3.5% (n = 310,000) | Potency, µM (series often up to 53.6 µM), for the others: at the top dose activity, negative = inhibition, actives largely listed as inhibitors | AID 2546, 2010 | Drosophila S2 Gal4-VP16 UAS-luciferase, luminescence, 20 h;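 note: Gal4-VP16 expression switched on by copper sulfate through the metallothionein promoter; nearly all actives have a fitted effect of over 50% in size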
DT40 TDP1 CPT = qHTS for Inhibitors of human tyrosyl-DNA phosphodiesterase 1 (TDP1): qHTS in cells in presence of CPT; chicken DT40 Tdp1-/-;hTDP1 cells + 20 nM CPT, ATP luminescence, 48 h; Potency, µM (doses to about 46.2 µM), for the others: at the top dose activity change, negative = growth inhibition, most hits filed as inhibitors; actives 12% (n = 420,000); note: nearly all actives have a fitted effect of over 55% in size
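Chicken DT40 Tdp1-/- cells stably complemented with human TDP1 were seeded at 400 cells/well in medium containing 20 nM camptothecin, exposed to pin-transferred compounds, and grown at 37 °C for at least 48 hr. Viability was read as ATP luminescence.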
DT40 TDP1 no CPT = qHTS for Inhibitors of human tyrosyl-DNA phosphodiesterase 1 (TDP1): qHTS in cells in absence of CPT | DT40 Tdp1-/- hTDP1 cells, no CPT, ATP luminescence, 48 h | actives 15% (n = 420,000) | Potency, µM (doses to about 46.2 µM), for inactives: at the highest dose activity change, negative = growth inhibition, most hits filed as inhibitors; note: nearly all actives have a fitted effect of over 55% in size
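Cells were dispensed at 400 per well, compounds added by pin tool, plates incubated ≥48 hr at 37 °C, then CellTiter-Glo added for 30 min at room temperature before luminescence reading. Line: DT40 Tdp1-/- complemented with hTDP1; camptothecin omitted.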
RORgamma inh = qHTS for inhibitors of ROR gamma transcriptional activity; Nuclear receptor ROR-gamma (Mus musculus), P51450; Drosophila S2 Gal4-RORgamma UAS-luciferase reporter, 20 h; Potency, µM (top dose mostly 53.6 µM), without a hit: at the top dose activity change, negative = inhibition, actives largely listed as inhibitors; actives 5.4% (n = 310,000); note: nearly all actives have a fitted effect of over 60% in size
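Stable Schneider cell line, Gal4 DNA-binding domain fused to ROR gamma, UAS-luciferase. Cmpd 1 hr RT → CuSO4 700 uM final → 20 hr RT → luciferase reagent 10 min → luminescence.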
The depositor's hits bear a star; ? = inconclusive; · = no result given; [ ] = remark or other dose. In the library only some 19% were active in any assay of this set; here they are far more common. Calls come from the whole dose curve; as a rule, active = well fitted curve in the direction sought with a large enough effect; inconclusive = small, poorly fitted or top-dose-only effect, or another doubt; inactive = no such curve, though single readings can be large; an effect the other way counts as inactive or inconclusive. % is set by controls: 0 for no effect and ±100 for the full control effect; potency is the fitted concentration of half-maximal effect.

SMILES	TDP1 inh	Gal4-VP16 FLuc	DT40 TDP1 CPT	DT40 TDP1 no CPT	RORgamma inh
Cn1c(=O)c2sccc2n2c(CCCC(=O)Nc3ccc(F)cc3F)nnc12	6.5%	3.5%	-0.5%	?	33.2%
COC(=O)c1ccccc1NC(=O)C(C)n1nc(C)c2c(C)n(-c3ccccc3)nc2c1=O (stereo not given)	4.6%	-1.0%	?	?	19.6%
COC(=O)[C@@]12CCCN1[C@H](c1ccc(-c3ccccc3)cc1)[C@H]1C(=O)N(C)C(=O)[C@H]12	2.8%	·	?	?	·
Cc1snc(SCc2ccc(F)cc2)c1C#N	·	0.9%	?	?	18.2%
COc1ccc(C2=N[C@H](c3ccccc3)CO2)cc1	6.1%[234 µM]	-5.9%[96.6 µM]	·	·	15.8µM*
CCCCc1c(-c2ccccc2OC)ncn1CCc1ccccc1OC	·	·	11.6µM*	8.2µM*	·
CC(=O)c1ccc(S(=O)(=O)N2CCN(c3nc(-c4ccccc4)nc4ccccc34)CC2)cc1	1.8%	·	-17.1%	?	·
COc1ccc2sc(N(CCCN(C)C)C(=O)c3ccc(S(=O)(=O)N4CCCc5ccccc54)cc3)nc2c1	7.6%	·	?	16.4µM*	·
CC(C)C1(C)C(=O)N=C2c3ccccc3C(=O)N21 (stereo not given)	4.2%	8.7%	-13.3%	-5.2%	5.4%
CCCCc1nc2sc3c(c2c(=O)[nH]1)CC(C)(C)OC3	·	·	-15.7%	-10.4%	·
O=C1NC(=Nc2ccc(Cl)cc2)SC1Cc1cc(Cl)ccc1Cl (stereo not given)	-2.7%	?	-5.5%	?	?
COc1ccc(-c2nnc3ccc(SCC(=O)NCc4ccco4)nn23)cc1	79.4µM*	-6.2%	-15.7%	-30.0%	20.8%
CC1=NN(c2ccccc2)C(=O)C1/C=C1\NC(=S)NC1=O (stereo not given)	2.5%	1.4%	1.4%	0.1%	3.0%
CC(=O)NC1(C(F)(F)F)C(=O)N(Cc2ccccc2)C2=C1C(=O)CC(C)(C)C2 (stereo not given)	-3.8%	-0.6%	-0.4%	-0.2%	-2.0%
N/C(=N\c1nc2ccccc2o1)NC(=O)c1ccccc1	-1.4%	-25.3%	?	?	7.08µM*
CCOC(=O)c1cc(-c2ccccc2)n(CC2CC(c3ccc(OC)cc3)=NO2)n1 (stereo not given)	·	?	23.1µM*	23.1µM*	28.6%
Cc1ccc(-c2nc3ccccc3n3c(-c4ccccc4)c4c(=O)n(C)c(=O)n(C)c4c23)cc1	1.1%	·	-2.7%	-18.6%	·
CCN1C(=O)[C@H]2[C@@H](c3ccc(-c4ccc(F)cc4)c(OC)c3)N[C@@](C)(C(=O)OC)[C@H]2C1=O	·	·	13µM*	?	·
Cc1sc2ccccc2c1CNC[C@H]1O[C@@H](n2cnc3c(N)ncnc32)[C@H](O)[C@@H]1O	-1.3%	·	-9.3%	-26.6%	·
O=C(COC(=O)c1cccc(S(=O)(=O)N2CCCC2)c1)NCc1ccccc1	2.6%	-9.9%[10 µM]	-3.7%	0.0%	-0.9%
Cc1c(C(=O)OC2CCCCC2)[nH]c2c1C(=O)CC(c1ccc(C(C)(C)C)cc1)C2 (stereo not given)	2.1%[12.3 µM]	·	20.6µM*	18.4µM*	·
O=C(c1ccccc1)c1coc2c1C(=O)c1ccccc1C2=O	11.0%	?	?	?	17.8µM*
COc1cc(C)nc(N(Cc2ccccc2)S(=O)(=O)c2ccccc2)n1	-4.5%	9.4%	?	?	-13.4%
O=C(c1ccc(F)cc1)C1CCN(C(=O)NCc2ccccc2)CC1	2.0%	4.2%	16.4µM*	23.1µM*	17.3%[10 µM]
COc1cccc(NC(=O)c2cc3ccccc3o/c2=N\O)c1	·	20µM*	14.6µM*	13µM*	8.91µM*
SMILES	TDP1 inh	Gal4-VP16 FLuc	DT40 TDP1 CPT	DT40 TDP1 no CPT	RORgamma inh
O=C(COc1ncnc2sccc12)Nc1ccc(F)cc1F	0.0%	3.0%	2.3%	5.4%	-16.6%
Cc1ccccc1CCN(C(=O)c1csnn1)C(C(=O)NC1CCCC1)c1ccco1 (stereo not given)	·	0.9%	23.1µM*	?	6.9%
COc1cc2ccnc(C=NO)c2cc1OC	·	·	20.6µM*	20.6µM*	·
O=C1CC(C(=O)N2CCN(c3ccccc3Cl)CC2)CN1Cc1ccccc1 (stereo not given)	0.7%	·	?	-2.6%	·
Cc1cn2c(=O)cc(COc3cccc(NC(=O)c4ccccc4Cl)c3)nc2s1	1.3%	·	?	13µM*	·
Cc1ccccc1SCC(=O)N1CCN(c2ccc(C(F)(F)F)cn2)CC1	5.4%	?	?	23.1µM*	?
O=S(=O)(c1ccccc1)n1nc(-c2ccc(Cl)cc2)nc1NCc1ccc(F)cc1	-5.3%	·	·	·	·
COCCNC(=O)c1ccc(S(=O)(=O)N2CCCc3ccccc32)cc1	15.0%	15.8µM*	9.1%	-23.0%	-5.2%
CC1CCCCC1NC(=S)NC(=O)c1ccccc1Cl (stereo not given)	-4.9%	·	?	?	·
COc1cc(C(=O)NCC(c2cccnc2)N2CCc3ccccc3C2)cc(OC)c1OC (stereo not given)	-1.3%	·	?	?	·
CCN(CC)C(=O)CSc1nnc(-c2ccco2)o1	3.3%	12.7%	-3.4%	-7.5%	?
Cc1cccc2sc(NNC(=O)c3ccc(S(=O)(=O)N4CCc5ccccc5C4)cc3)nc12	3.9%	?	2.59µM*	2.31µM*	-32.4%
O=C1CN(C(=O)Cc2ccc(F)cc2)C(c2ccccc2)c2cc(Cl)ccc2N1 (stereo not given)	11.8%	·	14.6µM*	18.4µM*	·
COc1cccc(C(=O)Nc2ccccc2-c2ccccc2)c1	-4.8%	·	-26.8%	?	·
COc1ccc(C(C(=O)Nc2ccc3c(c2)OCCO3)n2c(=O)c(-c3ccco3)nc3ccccc32)cc1 (stereo not given)	·	·	11.6µM*	20.6µM*	·
O=c1c2c3c(sc2nc(NCCO)n1-c1ccccc1)CCCC3	·	-3.2%	6.51µM*	11.6µM*	35.6%
CCCCc1c(-c2ccccc2Br)ncn1CCc1ccccc1OC	·	·	14.6µM*	20.6µM*	·
CCOc1ccccc1NC(=O)c1cnc(N2CCOCC2)c2ccccc12	4.4%	·	20.6µM*	18.4µM*	·
COc1ccc(CCNc2ncnc3c2c(C)c(C)n3CCCN(C)C)cc1OC	·	-2.4%	-35.7%	?	-9.0%
C=CCSc1nccc(-c2nn(-c3ccc(C)cc3)ccc2=O)n1	2.8%	-20.1%	7.31µM*	5.8µM*	11.9%
O=c1cc(/C=C/c2ccccc2)oc2ccccc12	0.0%	?	16.4µM*	?	?
COc1cc(SC)ccc1C(=O)N1CCN(c2ccccc2)CC1	0.0%	3.4%	-9.0%	?	5.6%
O=C(NC(=S)N1CCCC1)c1ccccc1Cl	2.4%	2.0%	0.0%	19.9%	-7.2%
